Assay results taken from PubChem BioAssay AID1159580 (chemical genetic matrix, 2015).
About 2,000 (36%) of roughly 5,500 compounds were called active. Not shown: some 18% with an inconclusive outcome. No stated cut-off is given here; in the data, active means normalized growth mostly below about 0.91 (no sharp cut-off); inconclusive means no clear call, values can overlap the other calls; inactive means mostly above about 0.92. Some of the results follow.

Test: chemical genetic growth profiling, strain panel (AID 1159580);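 further: tested at 20 µM; growth read once vehicle control cultures reached saturation at 30 °C; 1 = growth at the plate median or of vehicle wells; lower values mean less growth of the strain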
Conditions: growth OD

Measured: normalized growth

CC(C)=CCc1c(O)cc(C)oc1=O
inactive: S. cerevisiae deletion strains, locus YBR021W, strain FUR4, hits give low values 1.01 | S. cerevisiae deletion strains, locus YBR229C, strain ROT2, hits give low values 0.99 | S. cerevisiae deletion strains, locus YCL029C, strain bik1, hits give low values 0.97 | S. cerevisiae deletion strains, locus YDL035C, strain GPR1, hits give low values 1.11 | S. cerevisiae deletion strains, locus YDL074C, strain BRE1, hits give low values 1.12 | S. cerevisiae deletion strains, locus YDL101C, strain DUN1, hits give low values 0.998 | S. cerevisiae deletion strains, locus YDL185W, strain tfp1, hits give low values 0.961 | S. cerevisiae deletion strains, locus YDL192W, strain arf1, hits give low values 1.01 | S. cerevisiae deletion strains, locus YDR101C, strain arx1, hits give low values 1.01 | S. cerevisiae deletion strains, locus YDR150W, strain NUM1, hits give low values 1.01 | S. cerevisiae deletion strains, locus YDR162C, strain NBP2, hits give low values 1.03 | S. cerevisiae deletion strains, locus YDR318W, strain mcm21, hits give low values 0.986 | S. cerevisiae deletion strains, locus YDR388W, hits give low values 0.994 | S. cerevisiae deletion strains, locus YDR502C, strain sam2, hits give low values 0.995 | S. cerevisiae deletion strains, locus YEL061C, strain CIN8, hits give low values 1.03 | S. cerevisiae deletion strains, locus YER110C, hits give low values 0.982 | S. cerevisiae deletion strains, locus YER155C, strain BEM2, hits give low values 0.963 | S. cerevisiae deletion strains, locus YER167W, strain BCK2, hits give low values 0.991 | S. cerevisiae deletion strains, locus YGL078C, strain dbp3, hits give low values 0.981 | S. cerevisiae deletion strains, locus YGL086W, strain mad1, hits give low values 1.01 | S. cerevisiae deletion strains, locus YGL248W, strain PDE1, hits give low values 1.03 | S. cerevisiae deletion strains, locus YGR135W, strain pre9, hits give low values 1 | S. cerevisiae deletion strains, locus YGR252W, strain gcn5, hits give low values 1.03 | S. cerevisiae deletion strains, locus YHR079C, strain IRE1 (second series), hits give low values 0.962 | S. cerevisiae deletion strains, locus YHR094C, strain hxt1, hits give low values 0.978 | S. cerevisiae deletion strains, locus YHR129C, strain ARP1, hits give low values 1.02 | S. cerevisiae deletion strains, locus YHR200W, strain rpn10, hits give low values 0.975 | S. cerevisiae deletion strains, locus YIL066C, strain RNR3, hits give low values 1 | S. cerevisiae deletion strains, locus YIL073C, strain SPO22, hits give low values 1.08 | S. cerevisiae deletion strains, locus YIL125W, strain kgd1, hits give low values 0.981 | S. cerevisiae deletion strains, locus YIR030C, strain dcg1, hits give low values 0.991 | S. cerevisiae deletion strains, locus YJL095W, strain BCK1, hits give low values 1.04 | S. cerevisiae deletion strains, locus YJL134W, strain LCB3, hits give low values 0.988 | S. cerevisiae deletion strains, locus YJL168C, strain set2, hits give low values 0.967 | S. cerevisiae deletion strains, locus YJL187C, strain SWE1 (second series), hits give low values 1 | S. cerevisiae deletion strains, locus YJR043C, strain POL32, hits give low values 1.08 | S. cerevisiae deletion strains, locus YKL009W, strain mrt4, hits give low values 1.01 | S. cerevisiae deletion strains, locus YKL068W, hits give low values 0.98 | S. cerevisiae deletion strains, locus YKL085W, strain MDH1 (second series), hits give low values 0.972 | S. cerevisiae deletion strains, locus YKL085W, strain MDH1, hits give low values 0.972 | S. cerevisiae deletion strains, locus YKL190W, strain CNB1, hits give low values 1.02 | S. cerevisiae deletion strains, locus YKR001C, strain vps1, hits give low values 1.03 | S. cerevisiae deletion strains, locus YLR039C, strain RIC1, hits give low values 1.21 | S. cerevisiae deletion strains, locus YLR058C, strain SHM2, hits give low values 1.01 | S. cerevisiae deletion strains, locus YLR102C, strain apc9, hits give low values 0.953 | S. cerevisiae deletion strains, locus YLR262C, strain YPT6, hits give low values 1.19 | S. cerevisiae deletion strains, locus YLR268W, strain sec22, hits give low values 0.999 | S. cerevisiae deletion strains, locus YLR330W, strain CHS5, hits give low values 1.01 | S. cerevisiae deletion strains, locus YLR371W, strain rom2, hits give low values 0.983 | S. cerevisiae deletion strains, locus YLR418C, strain cdc73, hits give low values 0.987 | S. cerevisiae deletion strains, locus YML016C, strain PPZ1, hits give low values 0.982 | S. cerevisiae deletion strains, locus YML032C, strain rad52, hits give low values 0.994 | S. cerevisiae deletion strains, locus YML124C, strain tub3, hits give low values 0.973 | S. cerevisiae deletion strains, locus YMR078C, strain ctf18, hits give low values 0.98 | S. cerevisiae deletion strains, locus YMR223W, strain ubp8, hits give low values 0.99 | S. cerevisiae deletion strains, locus YMR307W, strain GAS1, hits give low values 1.13 | S. cerevisiae deletion strains, locus YNL067W, strain RPL9B, hits give low values 1.02 | S. cerevisiae deletion strains, locus YNL128W, strain TEP1, hits give low values 1.01 | S. cerevisiae deletion strains, locus YNL233W, strain BNI4, hits give low values 1.05 | S. cerevisiae deletion strains, locus YNL250W, strain rad50, hits give low values 0.94 | S. cerevisiae deletion strains, locus YNL271C, strain bni1, hits give low values 0.986 | S. cerevisiae deletion strains, locus YNL298W, strain CLA4, hits give low values 0.981 | S. cerevisiae deletion strains, locus YNL307C, strain MCK1, hits give low values 1 | S. cerevisiae deletion strains, locus YNL322C, strain KRE1, hits give low values 0.995 | S. cerevisiae deletion strains, locus YNR052C, strain pop2, hits give low values 0.99 | S. cerevisiae deletion strains, locus YOL006C, strain TOP1, hits give low values 1.26 | S. cerevisiae deletion strains, locus YOL012C, strain htz1 0.881 | S. cerevisiae deletion strains, locus YOL147C, strain pex11, hits give low values 0.973 | S. cerevisiae deletion strains, locus YOR061W, strain CKA2, hits give low values 0.991 | S. cerevisiae deletion strains, locus YOR069W, strain VPS5, hits give low values 0.989 | S. cerevisiae deletion strains, locus YOR136W, strain idh2, hits give low values 0.972 | S. cerevisiae deletion strains, locus YOR144C, strain elg1, hits give low values 0.964 | S. cerevisiae deletion strains, locus YOR184W, strain ser1, hits give low values 1.07 | S. cerevisiae deletion strains, locus YOR316C, strain cot1, hits give low values 0.971 | S. cerevisiae deletion strains, locus YPL055C, strain LGE1, hits give low values 1.1 | S. cerevisiae deletion strains, locus YPL241C, strain CIN2, hits give low values 0.997 | S. cerevisiae deletion strains, locus YPR119W, strain clb2, hits give low values 0.963 | S. cerevisiae deletion strains, locus YPR141C, strain kar3, hits give low values 0.954 | S. cerevisiae deletion strains, locus YPR163C, strain tif3, hits give low values 0.995 | S. cerevisiae deletion strains, locus YPR167C, strain met16, hits give low values 0.995 | S. cerevisiae deletion strains, strain wtn01, hits give low values 1.01 | S. cerevisiae strains, strain wild type, hits give low values 1.04
